Data from PubChem BioAssay (Tox21).
Records with an inconclusive call do not appear. A call without a number means that no potency is given here. A number with no mark means an inactive call. Activity calls are given as the source filed them. Calls come from the whole dose curve; as a rule, active = well fitted cell-killing curve with a large enough effect in the repeat runs; inconclusive = weak or mixed curves, or effect the other way; inactive = flat fitted curve, though single readings scatter.

Test: cAMP Responsive Elements (CRE) small molecule antagonists, cell-based qHTS assay: qHTS cell viability counter screen (AID 2060913); note: nearly all actives have a fitted effect of over 40% in size
Details: CRE-bla HEK293T viability, CellTiter-Glo luminescence, 5 h; series mostly up to 92.4 µM
Source text: U.S. Tox21 Program National Center for Advancing Translational Sciences [NCATS] Division of Preclinical Innovation [DPI] U.S. Environmental Protection Agency [EPA] National Institutes of Environmental Health Sciences [NIEHS] National Toxicology Program [NTP] U.S. Food and Drug Administration [FDA] Tox21 Assay Overview: CREB (cyclic-AMP Responsive Element Binding Protein) is a cellular transcription factor. It binds to certain DNA sequences called cAMP Responsive Elements (CRE) and regulates the transcription of the genes. […] This cell line can be used to find agonists/antagonists of the cyclic AMP signaling pathway. The activation of the report gene under culture conditions can be detected by fluorescence intensity. This cell line has been used to screen the Tox21 10K compound library to identify agonists that induce oxidative stress. The cytotoxicity of the Tox21 compound library against the CRE-bla cell line was tested in parallel by measuring the cell viability using CellTiter-Glo assay (Promega, Madison, WI) in the same wells.
Tox21 Assay Protocol Summary: CRE-bla Hek 293T cells were suspended in assay medium (DMEM containing 10% dialyzed FBS, 0.1 mM NEAA, 1 mM sodium pyruvate and 25 mM HEPES) and dispensed at 2,000 cells/4 uL /well into 1536-well black wall/clear bottom plates using a Multidrop Combi (ThermoFisher Scientific, Waltham, MA) dispenser. After the assay plates were incubated at 37 C/5% CO2 for 18 hrs, 23 nL of compounds dissolved in DMSO, positive controls or DMSO only was transferred to the assay plate by a pintool workstation (Kalypsys, San Diego, CA), followed by addition of 1 uL of 1.25uM NKH477 (0.25 uM as final concentration) in assay medium using a Flying Reagent Dispenser (Aurora Discovery, San Diego, CA). The plates were incubated at 37 C and 5% CO2 for 3 hrs. Then 1 uL of LiveBLAzer B/G FRET substrate (Invitrogen, Carlsbad, CA) was added to each well using Bioraptr Flying Reagent Dispenser (FRD, Aurora Discovery, San Diego, CA). The plates were incubated at room temperature for 2 h, then fluorescence intensities were measured using an Envision plate reader (PerkinElmer, Shelton, CT) at Excitation 405nm, Emission 460nm and 530nm. The % activity was determined from the ratio of 460nm/530nm. For cell viability readout that measures cytotoxicity, 4 uL /well of CellTiter-Glo reagent was added into the assay plates using Bioraptr FRD. After 30 min incubation at room temperature, the luminescence intensity in the assay plates was measured using a ViewLux (PerkinElmer, Shelton, CT) plate reader.
Potency is the fitted concentration of half-maximal effect.

Row | Compound | Potency | viability change, negative = cytotoxic
1 | COc1cc(OC)nc(O[C@H](C(=O)O)C(OC)(c2ccccc2)c2ccccc2)n1 | inactive | –
2 | COc1c(N2C[C@@H]3CCCN[C@@H]3C2)c(F)cc2c(=O)c(C(=O)O)cn(C3CC3)c12 | inactive | –
3 | OC(CCN1CCCC1)(c1ccccc1)C1CCCCC1 (stereo not given) | inactive | –
4 | O=C1CCc2cc(OCCCCc3nnnn3C3CCCCC3)ccc2N1 | inactive | –
5 | CC(O)CN(CCCN(C)C)CCCN(C)C (stereo not given) | inactive | –
6 | CCCCCCCCCCC=CC1CC(=O)OC1=O (stereo not given) | inactive | –
7 | Nc1ccc(C(=O)N2CC3CC(CN(Cc4ccccc4)C3)C2)cc1 | inactive | –
8 | CC(CC(C#N)(c1ccccc1)C(C)C)N(C)C (stereo not given) | inactive | –
9 | CCCCCCCC[P+](CCCCCCCC)(CCCCCCCC)CCCCCCCC | 17.1 µM (active) | –
10 | O=C(Oc1cccc2cccnc12)c1ccccc1 | inactive | –
11 | CCCC(=O)C(=O)O | inactive | –
12 | CCCOCC(C)O (stereo not given) | inactive | –
13 | Cc1cc(C)c(O)c(C(C)(C)C)c1 | inactive | –
14 | O=C(Cl)c1ccc(Cl)cc1Cl | inactive | –
15 | COC(=O)c1c(C)cc(O)c(C)c1O | inactive | –
16 | Cc1c[nH]c2ccccc12 | inactive | –
17 | CCOC(=O)OC(=O)OCC | inactive | –
18 | CCCCN(CCCC)C(C(N)=O)c1ccc(OC)cc1 (stereo not given) | inactive | –
19 | CC(C)Cn1cnc2c(N)nc3ccccc3c21 | – | -1.2% [at 18.9 µM]
20 | OCCN(CCO)CCN(CCO)CCO | inactive | –

Row | Compound | Potency | viability change, negative = cytotoxic
21 | CC(=O)N[C@@H](CCC(N)=O)C(=O)O | inactive | –
22 | Cc1nc(C)c(C)nc1C | inactive | –
23 | CC1CCC(CO)CC1 (stereo not given) | inactive | –
24 | CCCCCCCCCCCCCC(=O)OCC | inactive | –
25 | CC1(C)S[C@@H]2[C@H](N=CN3CCCCCC3)C(=O)N2[C@H]1C(=O)O | inactive | –
26 | Cn1cnc2c(=O)[nH]c(N)nc21 | inactive | –
27 | CCOC(C)(C)C | inactive | –
28 | CCCCNS(=O)(=O)c1ccccc1 | inactive | –
29 | CN1[C@@H]2CC[C@H]1CC(NC(=O)n1c(=O)[nH]c3ccccc31)C2 (stereo not given in full) | inactive | –
30 | CC1=CC(=O)CC(C)(C)C1=O | inactive | –
31 | IC(I)I | inactive | –
32 | C=C/C(C)=C/C/C=C(\C)CCC=C(C)C | inactive | –
33 | O=C1OC2(c3ccc(O)cc3Oc3cc(O)ccc32)c2ccccc21 | inactive | –
34 | C/C=C/C(=O)O | inactive | –
35 | CCC(C)C=O (stereo not given) | inactive | –
36 | CCCCCCC(C)Nc1ccc(Nc2ccccc2)cc1 (stereo not given) | inactive | –
37 | CC1=CC[C@@]23C[C@@H]1C(C)(C)[C@@H]2CC[C@H]3C | inactive | –
38 | CC1CCN(CCCC(=O)c2ccc(F)cc2)CC1 | inactive | –
39 | NNc1nnc(NN)c2ccccc12 | inactive | –
40 | CC(=O)c1ccccc1O | inactive | –
